Laboratory results from PubChem BioAssay (EPA / NIEHS).
Results filed as inconclusive are left out. Activity calls are given as the source filed them. How the source made its calls, unless noted: active means hit-call score of the fitted dose curve at least 0.9, where 1 is the maximum; inactive means score below 0.9.

How the values were obtained:
[1] = ATG_NFI_CIS: Attagene CIS-FACTORIAL HepG2 Assay for human Nuclear Factor I (NFI) (AID 2282989); details: HepG2 cis-regulatory reporter, NFI response element transcription; actives raise or lower the signal
Procedure, shortened: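 HepG2 cells transiently transfected with cis-element-driven multiplexed reporter transcription units, dosed for 24 h. Reporter mRNA quantified by RT-PCR, fluorescent labelling, HpaI digestion and capillary electrophoresis; bidirectional fit versus DMSO baseline.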

[2] = biological target: Myc proto-oncogene protein (Homo sapiens) (UniProt P01106); test: ATG_Myc_CIS: Attagene CIS-FACTORIAL HepG2 Assay for human Myelocytomatosis (Myc) Proto-Oncogene Transcription Factor (AID 2282990); details: HepG2, Attagene cis-reporter transcription factor activity; actives raise or lower the signal
Chain of Myc proto-oncogene protein (Homo sapiens) (P01106 whole entry, looked up): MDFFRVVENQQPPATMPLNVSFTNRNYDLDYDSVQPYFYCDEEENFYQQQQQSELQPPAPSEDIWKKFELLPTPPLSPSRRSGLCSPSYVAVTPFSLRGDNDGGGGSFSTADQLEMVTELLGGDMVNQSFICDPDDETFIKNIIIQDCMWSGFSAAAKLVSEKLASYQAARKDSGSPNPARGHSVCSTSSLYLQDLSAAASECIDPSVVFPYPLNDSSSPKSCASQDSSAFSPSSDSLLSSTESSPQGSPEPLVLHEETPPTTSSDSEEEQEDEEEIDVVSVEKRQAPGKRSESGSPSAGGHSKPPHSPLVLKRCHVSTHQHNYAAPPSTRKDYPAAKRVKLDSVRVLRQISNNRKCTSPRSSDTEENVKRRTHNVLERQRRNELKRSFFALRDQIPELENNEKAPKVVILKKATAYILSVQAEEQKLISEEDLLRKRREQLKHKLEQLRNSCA
Procedure, shortened: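 Transiently transfected HepG2 cells bearing cis-promoter reporter units for endogenous transcription factors; 24 h exposure. Reporter mRNA measured by RT-PCR, 6-FAM primer extension, HpaI cut and capillary electrophoresis; bidirectional fit relative to DMSO.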

[3] = ATG_NF_kB_CIS: Attagene CIS-FACTORIAL HepG2 Assay for human Nuclear Factor Kappa B (NF-kB) (AID 2282991); details: HepG2 Attagene cis-factorial NF-kB reporter mRNA; actives raise or lower the signal
Procedure, shortened: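 Endogenous transcription factor activity in HepG2 was captured via cis-regulated reporter constructs; after 24 h dosing, reporter mRNA was reverse-transcribed, amplified, fluorescently labelled and sized by capillary electrophoresis, with activity fitted bidirectionally relative to DMSO.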

[4] = ATG_NRF2_ARE_CIS: Attagene CIS-FACTORIAL HepG2 Assay for human Nuclear Factor Erythroid 2 Related Factor 2 (NFR2) response to Antioxidant Response Elements (ARE) (AID 2282992); details: HepG2 Attagene ARE/NRF2 reporter, transcription factor activity; actives raise or lower the signal;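 on AC50: reporter mRNA level measured by RT-PCR and capillary electrophoresis fluorescence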
Procedure, shortened: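 Multiplexed reporter mRNA profiling in HepG2 after a 24 h chemical exposure. Curves fitted in both directions relative to DMSO negative control.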

[5] = ATG_Oct_MLP_CIS: Attagene CIS-FACTORIAL HepG2 Assay for human Octamer-Binding Transcription Factor (Oct) (AID 2282993); details: HepG2 Attagene cis-factorial Oct reporter, mRNA; actives raise or lower the signal
Procedure, shortened: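 HepG2 cells transiently transfected with cis-promoter-driven multiplexed reporter transcription units, dosed for 24 h. Reporter mRNA quantified by RT-PCR, fluorescent labelling, HpaI digestion and capillary electrophoresis; bidirectional fits versus DMSO baseline.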

[6] = biological target: Cellular tumor antigen p53 (Homo sapiens) (UniProt P04637); test: ATG_p53_CIS: Attagene CIS-FACTORIAL HepG2 Assay for human p53 Transcription Factor (AID 2282994); details: HepG2 p53 cis-element reporter, Attagene mRNA; actives raise or lower the signal
Chain of Cellular tumor antigen p53 (Homo sapiens) (P04637 whole entry, looked up): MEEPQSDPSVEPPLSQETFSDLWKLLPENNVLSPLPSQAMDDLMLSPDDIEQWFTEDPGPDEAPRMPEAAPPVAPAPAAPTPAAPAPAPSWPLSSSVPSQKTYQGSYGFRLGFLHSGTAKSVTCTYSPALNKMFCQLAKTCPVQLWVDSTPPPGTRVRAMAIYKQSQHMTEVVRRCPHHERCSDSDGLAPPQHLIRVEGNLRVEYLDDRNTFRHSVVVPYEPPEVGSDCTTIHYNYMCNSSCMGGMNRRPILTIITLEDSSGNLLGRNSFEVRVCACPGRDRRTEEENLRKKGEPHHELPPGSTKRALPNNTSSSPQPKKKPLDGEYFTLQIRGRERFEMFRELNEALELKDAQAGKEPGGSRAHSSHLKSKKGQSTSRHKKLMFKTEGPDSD
Procedure, shortened: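 Multiplexed reporter mRNA assay in human HepG2 liver cells; cis-regulated units report endogenous factor activity. Values come from bidirectional curve fitting against DMSO negative control after 24 h treatment.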

[7] = biological target: human Peroxisome Proliferator-activated Receptor delta (PPARd), PPARD (gene 5467) (UniProt Q03181); test: ATG_PPARd_TRANS: Attagene TRANS-FACTORIAL HepG2 Assay for human Peroxisome Proliferator-activated Receptor delta (PPARd) (AID 2283002; active means hit-call score of the fitted dose curve at least 0.9, where 1 is the maximum)
Chain of human Peroxisome Proliferator-activated Receptor delta (PPARd), PPARD (gene 5467) (Q03181 whole entry, looked up, the tested form may be a part): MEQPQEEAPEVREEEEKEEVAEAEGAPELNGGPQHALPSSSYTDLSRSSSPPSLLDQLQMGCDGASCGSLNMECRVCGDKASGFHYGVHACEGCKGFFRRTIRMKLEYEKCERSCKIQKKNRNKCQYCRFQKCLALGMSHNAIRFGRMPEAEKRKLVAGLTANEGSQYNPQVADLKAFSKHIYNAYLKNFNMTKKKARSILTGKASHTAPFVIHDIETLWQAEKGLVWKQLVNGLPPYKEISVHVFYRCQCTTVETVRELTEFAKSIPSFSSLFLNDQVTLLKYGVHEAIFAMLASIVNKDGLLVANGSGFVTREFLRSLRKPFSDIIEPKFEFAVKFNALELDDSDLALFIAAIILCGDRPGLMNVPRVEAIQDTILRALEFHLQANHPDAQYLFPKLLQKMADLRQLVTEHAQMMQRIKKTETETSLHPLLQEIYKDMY
Procedure, shortened: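 HepG2 cells transiently transfected with GAL4-UAS multiplexed reporter units driven by exogenous chimeric NR-GAL4 proteins; 24 h compound exposure. Reporter mRNA measured by RT-PCR, 6-FAM primer extension, HpaI digestion and capillary electrophoresis; gain of signal fitted relative to DMSO.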

[8] = biological target: human Retinoic Acid Receptor beta (RARb), RARB (gene 5915) (UniProt P10826); test: ATG_RARb_TRANS: Attagene TRANS-FACTORIAL HepG2 Assay for human Retinoic Acid Receptor beta (AID 2283004; active means hit-call score of the fitted dose curve at least 0.9, where 1 is the maximum)
Chain of human Retinoic Acid Receptor beta (RARb), RARB (gene 5915) (P10826 whole entry, looked up, the tested form may be a part): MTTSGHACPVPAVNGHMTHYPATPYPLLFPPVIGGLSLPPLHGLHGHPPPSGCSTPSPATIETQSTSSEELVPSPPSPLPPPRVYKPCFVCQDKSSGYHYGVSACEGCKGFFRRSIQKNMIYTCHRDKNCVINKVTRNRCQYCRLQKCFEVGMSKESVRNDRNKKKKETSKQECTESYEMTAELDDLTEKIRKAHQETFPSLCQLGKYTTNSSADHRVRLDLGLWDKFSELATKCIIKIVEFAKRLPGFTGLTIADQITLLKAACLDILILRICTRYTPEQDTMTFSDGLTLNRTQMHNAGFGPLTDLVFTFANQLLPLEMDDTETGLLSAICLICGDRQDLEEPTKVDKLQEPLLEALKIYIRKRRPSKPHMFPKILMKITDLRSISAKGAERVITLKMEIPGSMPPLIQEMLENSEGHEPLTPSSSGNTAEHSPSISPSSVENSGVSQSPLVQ
Procedure, shortened: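 Fluorescent capillary-electrophoresis detection of GAL4-UAS reporter mRNA defines the endpoint, with induction over DMSO-treated wells scored as activity. Transiently transfected human hepatoma HepG2 cells expressing exogenous NR–Gal4 proteins are exposed to test chemicals for 24 h.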

[9] = biological target: Retinoic acid receptor alpha (Homo sapiens) (UniProt P10276); test: ATG_RARa_TRANS: Attagene TRANS-FACTORIAL HepG2 Assay for human Retinoic Acid Receptor alpha (RARa) (AID 2283005; active means hit-call score of the fitted dose curve at least 0.9, where 1 is the maximum)
Chain of Retinoic acid receptor alpha (Homo sapiens) (P10276 whole entry, looked up, the tested form may be a part): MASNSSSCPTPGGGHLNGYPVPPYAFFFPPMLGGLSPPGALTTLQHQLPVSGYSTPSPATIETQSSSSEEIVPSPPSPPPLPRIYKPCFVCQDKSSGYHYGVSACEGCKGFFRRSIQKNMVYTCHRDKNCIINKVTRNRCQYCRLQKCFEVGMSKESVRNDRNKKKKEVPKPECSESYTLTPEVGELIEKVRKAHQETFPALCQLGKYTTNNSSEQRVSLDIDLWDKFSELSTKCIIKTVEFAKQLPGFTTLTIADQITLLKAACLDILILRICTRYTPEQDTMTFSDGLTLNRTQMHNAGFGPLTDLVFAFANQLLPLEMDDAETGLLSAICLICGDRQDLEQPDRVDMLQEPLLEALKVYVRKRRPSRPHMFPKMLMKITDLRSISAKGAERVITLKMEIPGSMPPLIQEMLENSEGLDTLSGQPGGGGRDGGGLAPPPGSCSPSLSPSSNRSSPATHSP
Procedure, shortened: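 HepG2 transiently transfected with multiplex GAL4-UAS reporter units including a human RARa–GAL4 chimera; 24 h compound exposure. Reporter mRNA quantified by RT-PCR, 6-FAM labeling and capillary electrophoresis; gain of signal versus DMSO.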

[10] = biological target: Peroxisome proliferator-activated receptor gamma (Homo sapiens) (UniProt P37231); test: ATG_PPARg_TRANS: Attagene TRANS-FACTORIAL HepG2 Assay for human Peroxisome Proliferator-activated Receptor-gamma (PPARg) (AID 2283007; active means hit-call score of the fitted dose curve at least 0.9, where 1 is the maximum)
Chain of Peroxisome proliferator-activated receptor gamma (Homo sapiens) (P37231 whole entry, looked up, the tested form may be a part): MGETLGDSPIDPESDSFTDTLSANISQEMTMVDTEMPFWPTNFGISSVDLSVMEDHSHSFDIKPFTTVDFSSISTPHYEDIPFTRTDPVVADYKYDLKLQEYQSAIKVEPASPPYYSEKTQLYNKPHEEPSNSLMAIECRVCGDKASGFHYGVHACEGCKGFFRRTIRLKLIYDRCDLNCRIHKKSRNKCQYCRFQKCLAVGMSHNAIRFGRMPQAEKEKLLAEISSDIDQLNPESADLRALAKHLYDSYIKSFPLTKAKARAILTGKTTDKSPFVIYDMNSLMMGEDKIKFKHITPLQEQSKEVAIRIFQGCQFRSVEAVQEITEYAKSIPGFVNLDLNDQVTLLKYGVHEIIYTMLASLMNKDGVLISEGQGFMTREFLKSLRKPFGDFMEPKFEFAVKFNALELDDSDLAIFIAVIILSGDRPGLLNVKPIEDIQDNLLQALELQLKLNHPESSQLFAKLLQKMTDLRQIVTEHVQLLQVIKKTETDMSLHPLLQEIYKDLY
Procedure, shortened: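 A TRANS-format multiplexed reporter assay measures activity of an exogenous chimeric NR-Gal4 protein in HepG2 cells. After 24 h of chemical exposure, reporter transcripts are amplified, fluorescently labelled and sized by capillary electrophoresis, with gain of signal scored against DMSO.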

[11] = biological target: Nuclear receptor subfamily 1 group I member 2 (Homo sapiens) (UniProt O75469); test: ATG_PXR_TRANS: Attagene TRANS-FACTORIAL HepG2 Assay for human Pregnane X Receptor (PXR) (AID 2283008; active means hit-call score of the fitted dose curve at least 0.9, where 1 is the maximum)
Chain of Nuclear receptor subfamily 1 group I member 2 (Homo sapiens) (O75469 whole entry, looked up, the tested form may be a part): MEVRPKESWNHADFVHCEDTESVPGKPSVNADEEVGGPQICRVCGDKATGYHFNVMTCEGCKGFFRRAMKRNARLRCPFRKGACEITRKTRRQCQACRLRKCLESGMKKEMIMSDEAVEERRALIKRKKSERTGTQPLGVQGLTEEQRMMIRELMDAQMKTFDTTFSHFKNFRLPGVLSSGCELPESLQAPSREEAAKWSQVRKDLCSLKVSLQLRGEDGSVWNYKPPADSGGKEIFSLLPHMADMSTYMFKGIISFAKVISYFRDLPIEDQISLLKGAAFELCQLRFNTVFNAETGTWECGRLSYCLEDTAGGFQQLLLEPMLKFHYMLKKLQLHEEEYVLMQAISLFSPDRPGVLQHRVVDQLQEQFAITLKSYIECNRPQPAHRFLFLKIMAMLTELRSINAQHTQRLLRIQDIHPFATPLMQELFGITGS
Procedure, shortened: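 Measures mRNA induction of a GAL4-UAS-driven reporter in human HepG2 cells transiently expressing PXR fused to Gal4, following 24 h treatment. DMSO served as negative control and baseline.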

[12] = biological target: human Retinoic Acid Receptor gamma (RARg), RARG (gene 5916) (UniProt P13631); test: ATG_RARg_TRANS: Attagene TRANS-FACTORIAL HepG2 Assay for human Retinoic Acid Receptor gamma (RARg) (AID 2283009; active means hit-call score of the fitted dose curve at least 0.9, where 1 is the maximum)
Chain of human Retinoic Acid Receptor gamma (RARg), RARG (gene 5916) (P13631 whole entry, looked up, the tested form may be a part): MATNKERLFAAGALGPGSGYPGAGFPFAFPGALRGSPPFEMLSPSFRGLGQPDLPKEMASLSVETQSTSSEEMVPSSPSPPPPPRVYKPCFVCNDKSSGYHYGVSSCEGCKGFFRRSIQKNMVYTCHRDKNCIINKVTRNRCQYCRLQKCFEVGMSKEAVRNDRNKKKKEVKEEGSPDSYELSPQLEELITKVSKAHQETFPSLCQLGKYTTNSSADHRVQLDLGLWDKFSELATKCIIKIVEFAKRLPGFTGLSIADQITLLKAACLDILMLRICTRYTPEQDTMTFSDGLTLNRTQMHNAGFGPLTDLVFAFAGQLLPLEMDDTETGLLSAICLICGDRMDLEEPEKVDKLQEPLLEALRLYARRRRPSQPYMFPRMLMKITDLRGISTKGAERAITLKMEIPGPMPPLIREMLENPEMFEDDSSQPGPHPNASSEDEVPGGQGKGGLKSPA
Procedure, shortened: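 HepG2, RARg-GAL4 TRANS system, 24 h exposure; reporter mRNA by RT-PCR + CE fluorescence; increase over DMSO.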

[13] = biological target: human RAR-related Orphan Receptor beta (RORb), RORB (gene 6096) (UniProt Q92753); test: ATG_RORb_TRANS: Attagene TRANS-FACTORIAL HepG2 Assay for human RAR-related Orphan Receptor beta (RORb) (AID 2283010; active means hit-call score of the fitted dose curve at least 0.9, where 1 is the maximum)
Chain of human RAR-related Orphan Receptor beta (RORb), RORB (gene 6096) (Q92753 whole entry, looked up, the tested form may be a part): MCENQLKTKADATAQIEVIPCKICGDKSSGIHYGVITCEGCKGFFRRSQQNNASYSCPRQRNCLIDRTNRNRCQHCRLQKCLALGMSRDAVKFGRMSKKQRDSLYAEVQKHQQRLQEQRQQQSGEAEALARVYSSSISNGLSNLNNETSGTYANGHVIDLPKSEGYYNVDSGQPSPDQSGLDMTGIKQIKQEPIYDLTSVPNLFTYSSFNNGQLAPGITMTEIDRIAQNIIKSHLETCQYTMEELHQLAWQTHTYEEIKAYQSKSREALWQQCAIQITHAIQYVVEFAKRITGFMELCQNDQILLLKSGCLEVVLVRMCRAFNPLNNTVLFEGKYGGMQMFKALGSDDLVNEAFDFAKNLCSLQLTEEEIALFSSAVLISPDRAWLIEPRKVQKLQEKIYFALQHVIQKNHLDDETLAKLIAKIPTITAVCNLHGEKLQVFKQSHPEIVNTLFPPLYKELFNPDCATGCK
Procedure, shortened: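 In this TRANS-format test, human HepG2 cells express chimeric NR-Gal4 fusion proteins driving GAL4-UAS reporters. After 24 h dosing, reporter transcripts are measured by fluorescent RT-PCR/capillary electrophoresis, with DMSO as negative control.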

[14] = biological target: human Peroxisome Proliferator-activated Receptor alpha (PPARa), PPARA (gene 5465) (UniProt Q07869); test: ATG_PPARa_TRANS: Attagene TRANS-FACTORIAL HepG2 Assay for human Peroxisome Proliferator-activated Receptor alpha (PPARa) (AID 2283001; active means hit-call score of the fitted dose curve at least 0.9, where 1 is the maximum)
Chain of human Peroxisome Proliferator-activated Receptor alpha (PPARa), PPARA (gene 5465) (Q07869 whole entry, looked up, the tested form may be a part): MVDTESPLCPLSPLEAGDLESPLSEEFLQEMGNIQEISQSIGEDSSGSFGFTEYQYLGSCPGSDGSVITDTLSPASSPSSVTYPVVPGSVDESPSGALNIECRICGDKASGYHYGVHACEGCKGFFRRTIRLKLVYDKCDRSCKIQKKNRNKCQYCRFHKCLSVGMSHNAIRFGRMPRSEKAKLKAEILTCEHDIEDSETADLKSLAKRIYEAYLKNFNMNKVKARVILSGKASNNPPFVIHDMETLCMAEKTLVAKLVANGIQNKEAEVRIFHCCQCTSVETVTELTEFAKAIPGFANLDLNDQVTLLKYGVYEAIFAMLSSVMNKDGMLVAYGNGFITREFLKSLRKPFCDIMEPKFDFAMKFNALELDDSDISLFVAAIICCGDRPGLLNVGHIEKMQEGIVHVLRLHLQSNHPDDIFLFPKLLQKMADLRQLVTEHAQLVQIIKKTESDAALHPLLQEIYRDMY
Procedure, shortened: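 Measures transcriptional activity of an exogenous chimeric PPARa-Gal4 protein in transiently transfected HepG2 cells after 24 h dosing. Reporter mRNA quantified via RT-PCR and capillary electrophoresis; DMSO served as negative control.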

Measured: AC50

CCCCCCCC(=O)OCCCCCC
not listed: [13] | [14]
inactive: all other assays above

C=Cc1ccc(C)cc1
inactive: [1] | [2] | [3] | [4] | [5] | [6] | [10] | [11]

CCCCC(CC)C(=O)OC(C)C (centres undefined)
not listed: [7] | [9] | [12] | [14]
inactive: all other assays above

N[C@@H](Cc1cc(I)c(Oc2cc(I)c(O)c(I)c2)c(I)c1)C(=O)O
inactive: [1] | [2] | [3] | [5] | [6] | [13]
active: [4] 36.5 µM | [10] 6.06 µM | [11] 3.79 µM

CCC1(C)NC(=O)NC1=O (centres undefined)
not listed: [7] | [9] | [10] | [11] | [14]
inactive: all other assays above

CS(C)=O
not listed: [7] | [8] | [10] | [14]
inactive: all other assays above

CCCCSCCCC
not listed: [8] | [9] | [12] | [13] | [14]
inactive: all other assays above

C[N+](C)(C)CCCCCC[N+](C)(C)C
not listed: [9] | [12] | [13] | [14]
inactive: all other assays above

COC(=O)c1ccc(C)cc1C1=NC(C)(C(C)C)C(=O)N1 (centres undefined) (tested in a mixture with another compound)
inactive: [1] | [2] | [3] | [4] | [5] | [6] | [9] | [11]

CC(=O)C(C)O (centres undefined)
inactive: [1] | [2] | [3] | [4] | [5] | [6] | [14] | [13]

CCc1ccc(O)c(OC)c1
inactive: [1] | [2] | [3] | [4] | [5] | [6] | [10] | [11]

C[C@H]1C[C@@H](O)CC(C)(C)C1
not listed: [7] | [14]
inactive: all other assays above

COc1cccc(OC)c1O
inactive: [1] | [2] | [3] | [4] | [5] | [6] | [11]

CCOC(=O)CN
not listed: [9] | [11] | [14]
inactive: all other assays above

CCCCOCC
not listed: [8] | [11] | [12] | [14]
inactive: all other assays above

Nc1ccccc1[N+](=O)[O-]
not listed: [8] | [9] | [12] | [13] | [14]
inactive: all other assays above

Cc1c(C2(c3cc(Br)c(O)c(Br)c3C)OS(=O)(=O)c3ccccc32)cc(Br)c(O)c1Br
inactive: [1] | [2] | [3] | [5] | [6] | [10] | [12]
active: [4] 52.5 µM | [11] 13 µM

C=CCOC(=O)CCCCCC
not listed: [8] | [9] | [12] | [14]
inactive: all other assays above

CCOc1ccccc1O
not listed: [7] | [8] | [12] | [14]
inactive: all other assays above
